Screens (PubChem)
GLP1R cytotox = qHTS of GLP-1 Receptor Inverse Agonists: Cytotox Screen. HEK293 cAMP-luciferase reporter cells, luminescence, 24 h. Potency, µM (titrated, usually from 38.3 µM), for the others: at the highest dose activity change, negative = inhibition, usual class: inhibitors. 410,000 tested, 0.13% active;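 further: loss of luciferase light is scored as toxicity; potency means the concentration at half of the fitted maximal effect; on the % scale 0 is the no-effect control and ±100 the full control effect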
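Step one: seed cells (200 cells/uL, DMEM with 10% Nu serum, 1% pen-strep). Step two: 12-hour incubation at 37 deg C. Step three: pin 23 nL compound, incubate 24 hr. Step four: add luciferase reagent, read luminescence 12 min later.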
LDHA block = qHTS assay for inhibitors of human lactate dehydrogenase. purified LDHA, NADH/diaphorase-resazurin fluorescence; active compounds read low. AID 1347041, 2019. 480,000 tested, 0.15% active. activity change, % (values are at about 110 or 230 µM). L-lactate dehydrogenase A chain (Homo sapiens), P00338; in the data active means activity change below about -30%; inconclusive means mostly about -25% to -30%;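 further: plate controls were DMSO wells for no effect and wells without enzyme for full effect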
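Human LDH5 (2 nM) was incubated with 0.06 mM NADH and 0.2 mM pyruvate for 5 min at room temperature in Tris pH 7.4. Remaining NADH was coupled through diaphorase/resazurin, and resorufin fluorescence was read at 0 and 20 min.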
p53 reactivation = qHTS assay for re-activators of p53 using a Luc reporter; H1299 p53-A138V BP100-luciferase reporter, luminescence, 24 h; Potency, µM (top dose mostly 92.2 µM), without a hit: at the top dose activity change, positive = activation, actives largely listed as activators; 320,000 tested, 0.063% active; further: potency means the concentration at half of the fitted maximal effect; % of control where 0% means no effect; nearly all actives have a fitted effect of over 45% in size
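p53-null H1299 cells stably carrying temperature-sensitive p53-A138V and a BP100-luciferase reporter were pinned with compounds (4-point, 1:5 series) and held 24 hrs at 37 deg C. Luminescence was read 10 min after detection reagent.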
GLP-1R agonist = qHTS of GLP-1 Receptor Agonists; AID 624172, 2012; HEK293 GLP-1R CRE-luciferase, luminescence, 4-6 h; cells express a hypersensitive GLP-1R form; 380,000 tested, 0.007% active; Glucagon-like peptide 1 receptor (Homo sapiens), P43220; Potency, µM (top dose mostly 45.6 µM), for inactives: top-dose activation, usual class: activators; further: potency means the concentration at half of the fitted maximal effect; % of control where 0% means no effect
ClpP mod = qHTS Assay for Activators of ClpP | Potency, µM (highest dose often 57.5 µM), without a hit: top-dose activity change, negative = active | purified B. subtilis ClpP, FRET peptide cleavage, 20 min | ATP-dependent Clp protease proteolytic subunit (Bacillus subtilis (strain 168)), P80244 | 340,000 tested, 1.9% active | AID 651965, 2013; active means well fitted falling curve with a large enough effect; inconclusive means small, poorly fitted or top-dose-only effect; inactive means no such curve, though single readings can be large or run the other way; further: potency means the concentration at half of the fitted maximal effect; the source files actives as falling curves though it sought activators and does not explain the sign; nearly all actives have a fitted effect of over 65% in size
Target sequence (P80244 whole entry, looked up): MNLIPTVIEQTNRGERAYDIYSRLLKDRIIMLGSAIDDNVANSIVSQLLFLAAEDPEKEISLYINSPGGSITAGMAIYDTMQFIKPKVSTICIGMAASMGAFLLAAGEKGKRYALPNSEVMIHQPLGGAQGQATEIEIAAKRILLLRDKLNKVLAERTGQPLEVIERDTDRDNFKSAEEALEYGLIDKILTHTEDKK
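Purified B. subtilis ClpP, 10 microg/mL final in Tris/HCl pH8 with KCl, BSA, glycerol and Tween-20, cleaved an Abz/nitrotyrosine-quenched decapeptide. Fluorescence (ex 320, em 430) was read at 0 and 20 min at room temperature. Delta was normalized to 5.8 microM ADEP and DMSO/no-enzyme controls.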
GLP1R inv ag = qHTS of GLP-1 Receptor Inverse Agonists (Inhibition Mode); HEK293 GLP-1R CRE-luciferase, luminescence, 24 h; GLP-1R form is constitutively active; Potency, µM (titrated, usually from 38.3 µM), for the others: top-dose activity change, negative = inhibition, hits mostly inhibitors; 410,000 tested, 1.6% active; further: potency means the concentration at half of the fitted maximal effect; on the % scale 0 is the no-effect control and ±100 the full control effect; nearly all actives have a fitted effect of over 55% in size
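Inverse agonism was detected as reduced cAMP-driven luciferase luminescence after 24 h compound treatment. The cells were HEK293 clones expressing constitutively active human GLP-1R with the reporter. Reporter-only and GPR119 cell lines served as counterscreen controls.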
* marks the source's active call; other numbers are inactive results; ? = inconclusive; · = no result shown; ! = repeats disagree. In the library only some 2.9% were active in any assay of this set; here they are far more common. Unless noted, the call rests on the fitted dose curve; in most records, active means well fitted curve in the direction sought with a large enough effect; inconclusive means small, poorly fitted or top-dose-only effect, or another doubt; inactive means no such curve, though single readings can be large; an effect the other way counts as inactive or inconclusive.

SMILES	GLP1R cytotox	LDHA block	p53 reactivation	GLP-1R agonist	ClpP mod	GLP1R inv ag
CCOC(=O)c1cc(-c2ccc(C)cc2)nc2nc(SC)[nH]c(=O)c12	5%	-4	2%	-2%	14µM*	16%
CCS(=O)(=O)Nc1ccc(-c2cc(-c3ccccc3)c3cc(C)ccc3n2)cc1	-11%	0	-13%	-3%	18µM*	7.1µM*
O=C(COC(=O)c1ccccc1-n1cnnn1)c1ccccc1	3%	-3	17%	1%	·	5%
CCOc1ccc(CN2CCC(C(=O)Nc3cccc(-c4ccn[nH]4)c3)CC2)cc1Cl	?	-7	8%	-1%	-5%	10µM*
COc1ccc(OCCNC(=O)Cc2c[nH]c3ccccc23)cc1	·	11	·	·	·	·
COc1ccc(CCNCCC(=O)Nc2c(C)cc(C)cc2C)cc1OC	8%	-3	-9%	2%	-1%	?
O=C(CC1N=C2c3ccccc3N=C(SCc3cccc(Cl)c3)N2C1=O)NC1CCCCC1 (centres undefined)	24%	-3	·	·	35µM*	41%
Cc1cccc(N2CC(C(=O)OCC(=O)c3ccc(OC(=O)c4cccs4)cc3)CC2=O)c1C (centres undefined)	3%	-5	2%	2%	32µM*	14%
COc1ccc(C2=NN(CCC(=O)NCc3ccc4c(c3)OCO4)C(=O)CC2)cc1	17%	-3	-1%	15%	-3%	18%
Cc1ccc(OCCn2c(CCNC(=O)C(C)C)nc3ccccc32)cc1	-11%	-2	-3%	-3%	1%	7.9µM*
O=C(CNC(=S)N(Cc1ccccc1)Cc1cccnc1)NC1CC1	-7%	-2	-10%	4%	25µM*	-5%
O=C(COC(=O)[C@@H]1CC(O)CN1S(=O)(=O)c1ccc(Cl)cc1)NC(=O)NCc1ccccc1 (some centres undefined)	9%	-6	-5%	-13%	-3%	13%
Cc1nn(-c2ccc(F)cc2)c2sc(C(=O)OCC(=O)N3CCC(C)CC3)cc12	-3%	-7	7%	-5%	22µM*	-2%
Cc1nc2c(-c3ccccc3)c(C)[nH]n2c(=O)c1Cc1ccccc1	-1%	-5	2%	1%	·	?
CCCCNC(=O)c1ccc2c(c1)NC(=O)C(CS(=O)(=O)Cc1cccc(C)c1)N2 (centres undefined)	-3%	-5	·	·	32µM*	8%
CC(C)Cn1c(N)c(C(=O)COC(=O)c2ccc(Br)cc2)c(=O)n(C)c1=O	-8%	5	-7%	-1%	0%	10µM*
C/C=C/c1ccc(OCCOc2cccc3cccnc23)c(OC)c1	-3%	-1	1%	13%	-4%	?
CC(C)COC(=O)N(C)c1ccc(C(O)(C(F)(F)F)C(F)(F)F)cc1	4%	0	40%	10%	-1%	8.9µM*
COc1cccc(-c2nnc(SCC(=O)N3CC(C)CC(C)C3)o2)c1 (centres undefined)	4%	-1	-4%	-7%	-8%	11µM*
COc1cc2ccccc2cc1C(=O)OCC(=O)c1c(N)n(C)c(=O)n(C)c1=O	-17%	-6	-11%	7%	32µM*	-18%
COc1cccc(-c2cccc(NC(=O)C3CCN(Cc4nccs4)CC3)c2)c1	-4%	-2	-1%	-3%	0%	-22%
CC1CCCCC1NC(=O)/C=C/c1cccc(C#N)c1 (centres undefined)	·	2	·	·	·	·
CCN1CCN(CCCNC(=O)c2cn(CCOC)c(=O)c3c2c2ccccc2n3C)CC1	6%	4	-8%	0%	3.2µM*	5%
